Assay outcomes: PubChem, Sanford-Burnham Center for Chemical Genomics
CYP2C9 inh = blockers of cytochrome P450 2C9 activity – biochemical, luminescence, ADME assay, primary screen; CYP2C9 Supersomes, luciferin-H conversion; inhibition, % at 5 µM; P11712; 96,000 tested, 20% active;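 active means blocking of liver enzyme CYP2C9 beyond about 50% at 5 µM, limit read from the data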
CYP2C19 inhib = blockers of cytochrome P450 2C19 activity – biochemical, luminescence, ADME assay, primary screen; P33261; CYP2C19 Supersomes, luciferin-H EGE luminescence, 30 min; inhibition, % at 5 µM; 96,000 tested, 21% active; AID 778, 2007;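 active means CYP2C19 inhibition above a set limit at 5 µM in the primary screen, cut at about 50% in these data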;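 further: plate controls were negative control wells for no effect and 2.5 mM tranylcypromine positive control for full effect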
Target sequence (P33261 whole entry, looked up): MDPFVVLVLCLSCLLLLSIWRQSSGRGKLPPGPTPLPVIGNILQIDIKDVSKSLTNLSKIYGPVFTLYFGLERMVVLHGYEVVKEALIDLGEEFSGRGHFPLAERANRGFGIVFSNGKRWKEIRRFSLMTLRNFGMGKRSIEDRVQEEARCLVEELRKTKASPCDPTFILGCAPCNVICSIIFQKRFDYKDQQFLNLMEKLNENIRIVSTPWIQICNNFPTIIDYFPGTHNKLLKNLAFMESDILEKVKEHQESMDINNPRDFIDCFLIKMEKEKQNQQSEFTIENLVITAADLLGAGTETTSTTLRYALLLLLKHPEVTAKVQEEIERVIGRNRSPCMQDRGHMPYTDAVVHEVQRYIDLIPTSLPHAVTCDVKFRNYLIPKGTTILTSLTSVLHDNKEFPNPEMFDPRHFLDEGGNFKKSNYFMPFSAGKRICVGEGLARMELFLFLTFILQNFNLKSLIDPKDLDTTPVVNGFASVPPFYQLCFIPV
Pyk2 oligo antag = antagonists of Pyk2 self-association, primary screen, Q293 cells, FERM NanoBiT luminescence, HTS | Protein-tyrosine kinase 2-beta (Homo sapiens), Q14289 | 99,000 tested, 0.83% active | z-score (the deposit names both 25 µM and 10 µM) | stronger effect = lower value;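 active means Z-score of -3 or lower, scaled per plate to the spread of control and sample wells; inactive means z-score above -3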;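 further: negative z-score means lost luminescence so less FERM oligomerization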
CYP2C19 act = human CYP2C19 activators, primary screen, biochemical, luminescence; recombinant CYP2C19, luciferin-H EGE luminescence; stronger effect = higher value; 0 = fully inhibited enzyme, 1 = untreated enzyme; 96,000 tested, under 10 active; activation factor at 5 µM;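 active means activation factor of at least 2 at 5 µM in the primary screen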;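 further: 0 = wells with 2.5 mM tranylcypromine and 1 = vehicle-only wells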
CYP2C9 act = human CYP2C9 activators, primary screen, biochemical, luminescence; 96,000 tested, 1.4% active; activation factor at 5 µM; AID 1024, 2008; recombinant CYP2C9, luciferin-H conversion; stronger effect = higher value; factor 1 = untreated enzyme, 0 = blocked;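 active means activation factor of 2 or more for CYP2C9 at a 5 µM dose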;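 further: 0 = sulfaphenazole-blocked wells and 1 = vehicle-only wells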
* hit, by the source's call; / = no result given. Rows were chosen to be rich in hits. Some 28% of all compounds tested hit in one or more screens of this group.

SMILES	CYP2C9 inh	CYP2C19 inhib	Pyk2 oligo antag	CYP2C19 act	CYP2C9 act
O=C(Nc1ccccc1Cl)c1ccccc1Cl	-36	19	0.02	0.8	1.4
O=C(CSc1ncn[nH]1)Nc1ccc(S(=O)(=O)N2CCCC2)cc1	61*	10	0.34	0.9	0.4
Cc1ccc(NC(=O)N(CCCN2CCOCC2)Cc2cccnc2)cc1C	96*	100*	/	0	0
O=C(Nc1cccnc1)C1CC(c2ccc(Cl)c(Cl)c2)=NO1 (stereo not drawn)	56*	94*	0.97	0.1	0.4
CN(Cc1nc(-c2cccnc2)no1)S(=O)(=O)c1ccc(Br)cc1	38	29	-0.11	0.7	0.6
CCOc1ccccc1NC(=O)NS(=O)(=O)c1ccc(C)cc1	91*	20	0	0.8	0.1
c1ccc(-c2ncc(CSc3nncn3-c3ccccc3)s2)cc1	-26	59*	0.84	0.4	1.3
O=C(NCc1ccc(Cl)cc1)c1cnn2ccccc12	-4	76*	/	0.2	1
O=C(N1CCOCC1)C1(c2ccc(Cl)cc2)CCCC1	-4	88*	-0.37	0.1	1
Cc1ccccc1OCCCCn1cnc2ccccc21	35	61*	-0.43	0.4	0.7
CCN(CC(=O)NCCc1ccc(S(N)(=O)=O)cc1)Cc1nc2ccccc2c(=O)[nH]1	66*	13	0.7	0.9	0.3
COC(=O)c1ccccc1NC(=O)C1CC(=O)N(c2ccc(C)cc2)C1 (stereo not drawn)	57*	29	0.81	0.7	0.4
CCC(=O)OCc1cc2cccc(C)c2[nH]c1=O	5	53*	0.26	0.5	1
CCn1nc(C(=O)NCCc2ccc(S(N)(=O)=O)cc2)c2ccccc2c1=O	4	-14	0.72	1.1	1
Cc1onc(-c2ccccc2)c1C(=O)Nc1cccc2nsnc12	10	39	0.01	0.6	0.9
O=C(CCNC(=O)c1ccccc1Cl)Nc1ccc2c(c1)OCO2	96*	59*	0.4	0.4	0
COc1ccc(C(c2nnnn2CS(=O)(=O)c2ccc(C)cc2)N2CCN(Cc3ccccc3)CC2)cc1 (stereo not drawn)	/	/	0.98	/	/
C=CCNC(=O)c1oc2ccc(S(=O)(=O)N(CC)CC)cc2c1C	47	24	-0.27	0.8	0.5
C1CCc2c(nc3nnnn3c2NC2CCCC2)C1	16	7	0.08	0.9	0.8
Cc1c(Cl)cccc1N1C(=O)C2ON(c3ccccc3)C(c3cccnc3)C2C1=O (stereo not drawn)	42	56*	-0.65	0.4	0.6
O=C(CSc1nnc2scc(-c3ccccc3)n12)NCC1CCCO1 (stereo not drawn)	-10	15	0.05	0.9	1.1
Cc1nc(N2CCC(C)CC2)c2c(C)c(C(=O)O)sc2n1	-8	-7	2	1.1	1.1
Cc1cc(C)c2oc(-c3ccc(C)c(NC(=S)NC(=O)c4cccs4)c3)nc2c1	26	8	-3.7*	0.9	0.7
COC(=O)c1cc2c(s1)-c1ccccc1OC2	6	65*	/	0.4	0.9
COc1ccnc(Oc2ccc(F)cc2)c1C(=O)N/C=N/OCc1ccc(F)cc1	28	64*	0.15	0.4	0.7
SMILES	CYP2C9 inh	CYP2C19 inhib	Pyk2 oligo antag	CYP2C19 act	CYP2C9 act
Cc1cc(NC(=O)c2ccoc2C)no1	/	/	-0.37	/	/
Cn1c(SCC(=O)NC2CCCC2)nc2cccnc21	-6	38	0.37	0.6	1.1
CCOC(=O)C1=C(CC)OC(N)=C(C#N)C1c1cc(OC)ccc1OC (stereo not drawn)	98*	82*	0.33	0.2	0
COc1ccc(Cn2nnnc2C(CC(C)C)N2CCN(c3ccccc3)CC2)cc1 (stereo not drawn)	65*	74*	-1.4	0.3	0.4
c1ccc(-c2nn3c(Cn4nnc5ccccc54)nnc3s2)nc1	39	78*	0	0.2	0.6
Cc1ccc(N(C(C)C(=O)Nc2cc(Cl)ccc2Oc2ccccc2)S(C)(=O)=O)cc1 (stereo not drawn)	77*	86*	-1	0.1	0.2
COC(=O)c1ccc(C(=O)OC)c(NC(=O)COC(=O)C2CC2C)c1 (stereo not drawn)	80*	78*	-0.18	0.2	0.2
Cc1ccc(N(CC(=O)N/N=C/c2cc(C)n(-c3ccccc3)c2C)S(C)(=O)=O)c(C)c1	21	18	0.91	0.8	0.8
CCn1c(Cn2nnc(-c3ccccc3)n2)nnc1SCc1ccc(Cl)c(Cl)c1	38	15	1.2	0.9	0.6
COc1cc(C(=O)Nc2cccc(-c3nncn3C)c2)cc(OC)c1OC	-8	-13	-0.34	1.1	1.1
O=C(Nc1c(F)cc(F)cc1Br)c1cc2nc(C(F)F)cc(C(F)F)n2n1	-36	-5	0.2	1.1	1.4
CC1(C)Cc2nc3nc(SCC(=O)NCCc4ccccc4)n(-c4ccccc4)c(=O)c3cc2CO1	7	-8	-0.12	1.1	0.9
CC1(C)CC2CC(C)(CN2C(=O)COC(=O)c2ccc(Cl)c(N)c2)C1 (stereo not drawn)	4	47	0.95	0.5	1
O=C(NCCN1CCOCC1)c1ccc2c(c1)N(Cc1ccccc1)CCS2	63*	54*	/	0.5	0.4
CCCSc1nnc(-c2c[nH]c3ccccc23)n1CC	14	89*	/	0.1	0.9
O=C(NC1CCN(C(=O)NCc2ccccc2)CC1)c1ccco1	-2	4	0.95	1	1
CCOC(=O)C1CCN(C(=O)COc2ccc(S(=O)(=O)NC(C)(C)C)cc2)CC1	19	2	0.89	1	0.8
COc1cccc(/C=N/n2nnc3c(cnn3-c3ccccc3)c2=O)c1	8	10	0.35	0.9	0.9
CN(Cc1nc(-c2cccnc2)no1)S(=O)(=O)c1ccc2ccccc2c1	27	86*	1.3	0.1	0.7
Nc1nc(CN2CCN(c3ccc(F)cc3)CC2)nc(N2CCCc3ccccc32)n1	53*	60*	1.5	0.4	0.5
NS(=O)(=O)c1ccc(CCNC(=O)c2ccccc2F)cc1	4	17	0.74	0.8	1
CC(=O)NC1(c2ccc(F)cc2)CCN(C(=O)Nc2ccc(F)cc2F)CC1	21	45	0.02	0.6	0.8
Cc1ccc2c(c1)cc1c(=O)[nH]ncn12	-21	-12	0.04	1.1	1.2
N#Cc1nc(-c2ccco2)oc1N1CCC(Cc2ccccc2)CC1	91*	82*	1.2	0.2	0.1
COc1ccc(C2C3=C(Nc4ncnn42)c2ccccc2CC3)cc1OC (stereo not drawn)	36	55*	/	0.4	0.6
Cc1cc(=O)oc(C)c1C(=O)n1nc(C)c2c1C[C@@H]1[C@H]2C1(C)C	62*	31	-0.6	0.7	0.4
CC(=O)N(c1cccc(C)c1)C1SC(=O)N(c2ccccc2)C1=O (stereo not drawn)	44	68*	-0.46	0.3	0.6
O=S(Cc1ccc(Cl)cc1)CC(O)COCc1ccc(Cl)cc1 (stereo not drawn)	9	7	0.1	0.9	0.9
c1ccc2c(CSCCc3ccncc3)cccc2c1	94*	97*	-0.59	0	0.1
CCC(C)c1ccc(NC(=O)COc2c(F)c(F)c(C(F)(F)F)c(F)c2F)cc1 (stereo not drawn)	/	/	-1.8	/	/
